Active and inactive are the calls of the source. Rule for the calls: active = hit-call score of the fitted dose curve at least 0.9, where 1 is the maximum; inactive = score below 0.9.
Experiments:
Settings in all cases: mRNA level, 48 h; actives raise or lower the signal
[1] = read-out: Alpha-fetoprotein (AFP) gene, AFP (gene 174); assay: LTEA_HepaRG_AFP: Life Technologies and Expression Analysis (LTEA) Assay for Alpha-fetoprotein (AFP) gene using HepaRG (AID 2283472)
Outline: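 Human HepaRG cells plated 48 h, then switched to serum-free induction medium and exposed in duplicate for 48 h to 8-point half-log series from 100 uM in 0.5% DMSO. AFP mRNA by qRT-PCR, normalized to ACTB, GAPDH, POLR2A; bidirectional fit versus DMSO.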

BCL2L11 (gene 10018) = assay: LTEA_HepaRG_BCL2L11: Life Technologies and Expression Analysis (LTEA) Assay for Bcl-2 (BCL2L11) gene using HepaRG (AID 2283473)
Outline: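 Human hepatic HepaRG cultures are treated 48 h with test chemicals (maximum 100 uM, 0.5% DMSO vehicle). Expression of BCL2L11 is measured by qRT-PCR against ACTB, GAPDH and POLR2A, with activity in either direction scored relative to vehicle.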

[2] = read-out: Apolipoprotein A-V (APOA5) gene, APOA5 (gene 116519); assay: LTEA_HepaRG_APOA5: Life Technologies and Expression Analysis (LTEA) Assay for Apolipoprotein A-V (APOA5) gene using HepaRG (AID 2283474)
Outline: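 Concentration-response of APOA5 expression in HepaRG: eight half-log doses to 100 uM, 48 h, qRT-PCR normalized to ACTB/GAPDH/POLR2A, bidirectional fitting with 0.5% DMSO as baseline.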

[3] = read-out: Bcl-2 (BID) gene, BID (gene 637); assay: LTEA_HepaRG_BID: Life Technologies and Expression Analysis (LTEA) Assay for Bcl-2 (BID) gene using HepaRG (AID 2283476)
Outline: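 Differentiated HepaRG cells in serum-free induction medium were exposed in duplicate for 48 h to eight half-log concentrations up to 100 uM in 0.5% DMSO. BID mRNA was quantified by qRT-PCR, normalized to ACTB, GAPDH and POLR2A.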

Caspase-3 (Homo sapiens) = Caspase-3 (Homo sapiens) (UniProt P42574); assay: LTEA_HepaRG_CASP3: Life Technologies and Expression Analysis (LTEA) Assay for cysteine-aspartic acid protease (CASP3) using HepaRG (AID 2283477)
Outline: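 Transcript-level assay: CASP3 mRNA in human HepaRG after 48 h treatment, eight half-log concentrations from 100 uM in 0.5% DMSO, quantified by qRT-PCR.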

[4] = read-out: Cytochrome P450 (CYP1A2), CYP1A2 (gene 1544); assay: LTEA_HepaRG_CYP1A2: Life Technologies and Expression Analysis (LTEA) Assay for Cytochrome P450 (CYP1A2) using HepaRG (AID 2283479)
Outline: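 In duplicate wells, HepaRG cultures maintained in 0.5% DMSO were treated 48 h across an 8-point, half-log series topping at 100 uM; phenobarbital (1 mM) served as induction control. Expression was read by qRT-PCR.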

[5] = read-out: cysteine-aspartic acid protease (CASP8), CASP8 (gene 841); assay: LTEA_HepaRG_CASP8: Life Technologies and Expression Analysis (LTEA) Assay for cysteine-aspartic acid protease (CASP8) using HepaRG (AID 2283480)
Outline: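 Differentiated human HepaRG cells, plated 48 h then switched to serum-free induction medium, were exposed in duplicate for 48 h to 8 half-log concentrations up to 100 uM in 0.5% DMSO. CASP8 mRNA was quantified by qRT-PCR, normalized to ACTB/GAPDH/POLR2A.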

CYP2C8 (gene 1558) = assay: LTEA_HepaRG_CYP2C8: Life Technologies and Expression Analysis (LTEA) Assay for CYP2C8 using HepaRG (AID 2283483)
Outline: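 Differentiated human HepaRG cells were exposed for 48 h in serum-free induction medium to eight half-log concentrations up to 100 uM in 0.5% DMSO, in duplicate. CYP2C8 mRNA was measured by TaqMan qRT-PCR, normalized to ACTB, GAPDH and POLR2A, and fitted bidirectionally against DMSO.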

CYP2C9 (gene 1559) = assay: LTEA_HepaRG_CYP2C9: Life Technologies and Expression Analysis (LTEA) Assay for CYP2C9 using HepaRG (AID 2283484)
Outline: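 Differentiated human HepaRG cells were exposed 48 h in serum-free induction medium to eight half-log concentrations up to 100 uM in 0.5% DMSO. CYP2C9 mRNA was measured by qRT-PCR, normalized to ACTB, GAPDH and POLR2A, and fitted bidirectionally against DMSO.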

CYP2E1 (gene 1571) = assay: LTEA_HepaRG_CYP2E1: Life Technologies and Expression Analysis (LTEA) Assay for CYP2E1 using HepaRG (AID 2283485)
Outline: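 HepaRG cells in serum-free induction medium exposed 48 h to test chemicals, 8 half-log concentrations up to 100 uM in 0.5% DMSO, duplicate. CYP2E1 mRNA by qRT-PCR, normalized to ACTB, GAPDH, POLR2A; bidirectional fit versus DMSO.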

CYP4A11 (gene 1579) = assay: LTEA_HepaRG_CYP4A11: Life Technologies and Expression Analysis (LTEA) Assay for CYP4A11 using HepaRG (AID 2283486)
Outline: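 Human hepatic HepaRG cultures receive duplicate 48 h exposures across a concentration-response series topping at 100 uM. Expression changes in CYP4A11 are measured by qRT-PCR relative to DMSO controls.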

[6] = read-out: Cytochrome P450 3A4 (Homo sapiens) (UniProt P08684); assay: LTEA_HepaRG_CYP3A4: Life Technologies and Expression Analysis (LTEA) Assay for CYP3A4 using HepaRG (AID 2283487)
Outline: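 HepaRG, 48 h exposure, 8-pt CRC from 100 uM (half-log), 0.5% DMSO, duplicates; serum-free induction medium. Readout: CYP3A4 mRNA, qRT-PCR, ACTB/GAPDH/POLR2A normalization. Bidirectional fit vs DMSO.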

[7] = read-out: DNA damage-inducible transcript 3 (DDIT3), DDIT3 (gene 1649); assay: LTEA_HepaRG_DDIT3: Life Technologies and Expression Analysis (LTEA) Assay for DNA damage-inducible transcript 3 (DDIT3) using HepaRG (AID 2283488)
Outline: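 Differentiated human HepaRG cells in serum-free induction medium were exposed in duplicate for 48 h to 8 concentrations (top 100 uM, half-log steps, 0.5% DMSO). DDIT3 mRNA measured by TaqMan qRT-PCR, normalized to ACTB/GAPDH/POLR2A; bidirectional fit versus DMSO.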

[8] = read-out: Pro-epidermal growth factor (Homo sapiens) (UniProt P01133); assay: LTEA_HepaRG_EGF: Life Technologies and Expression Analysis (LTEA) Assay for Epidermal growth factor (EGF) using HepaRG (AID 2283489)
Outline: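 Concentration-response mRNA assay: HepaRG cells dosed 48 h (max 100 uM, 0.5% DMSO), EGF measured by qRT-PCR and normalized to ACTB/GAPDH/POLR2A.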

[9] = read-out: Ezrin (EZR), EZR (gene 7430); assay: LTEA_HepaRG_EZR: Life Technologies and Expression Analysis (LTEA) Assay for Ezrin (EZR) using HepaRG (AID 2283491)
Outline: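 Read-out is EZR transcript level by qRT-PCR, normalized to three housekeeping genes and fitted bidirectionally against the DMSO control. Human HepaRG cells received test chemicals for 48 h at eight half-log concentrations up to 100 uM in 0.5% DMSO.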

[10] = read-out: Cytochrome P450 (CYP24A1), CYP24A1 (gene 1591); assay: LTEA_HepaRG_CYP24A1: Life Technologies and Expression Analysis (LTEA) Assay for Cytochrome P450 (CYP24A1) using HepaRG (AID 2283478)
Outline: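 Gene expression of CYP24A1 by TaqMan qRT-PCR in HepaRG after 48 h treatment, highest concentration 100 uM; activity fitted in both directions relative to DMSO vehicle.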

[11] = read-out: Cytochrome P450 2C19 (Homo sapiens) (UniProt P33261); assay: LTEA_HepaRG_CYP2C19: Life Technologies and Expression Analysis (LTEA) Assay for CYP2C19 using HepaRG (AID 2283482)
Outline: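 Endpoint: CYP2C19 mRNA change, bidirectional fit vs 0.5% DMSO. Cells: HepaRG, 48 h exposure, eight-point series topping at 100 uM. Quantitation: qRT-PCR normalized to ACTB, GAPDH, POLR2A.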

[12] = read-out: Early growth response protein 1 (EGR1) transcription factor, EGR1 (gene 1958); assay: LTEA_HepaRG_EGR1: Life Technologies and Expression Analysis (LTEA) Assay for Early growth response protein 1 (EGR1) transcription factor using HepaRG (AID 2283490)
Outline: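 Differentiated human HepaRG cells in serum-free induction medium were exposed in duplicate for 48 h to eight concentrations (top 100 uM, half-log steps) in 0.5% DMSO. EGR1 mRNA was quantified by qRT-PCR, normalized to ACTB, GAPDH and POLR2A, and fitted bidirectionally versus DMSO.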

Measured: AC50

Chain of Caspase-3 (Homo sapiens) (P42574 whole entry, looked up): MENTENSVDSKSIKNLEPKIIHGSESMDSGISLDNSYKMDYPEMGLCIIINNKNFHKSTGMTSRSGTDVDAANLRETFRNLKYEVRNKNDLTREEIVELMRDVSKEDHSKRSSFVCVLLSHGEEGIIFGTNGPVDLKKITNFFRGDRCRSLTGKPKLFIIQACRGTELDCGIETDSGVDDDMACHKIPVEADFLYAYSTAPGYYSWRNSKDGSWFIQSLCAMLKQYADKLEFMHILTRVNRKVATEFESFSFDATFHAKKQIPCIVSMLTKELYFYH
Chain of Cytochrome P450 3A4 (Homo sapiens) (P08684 whole entry, looked up): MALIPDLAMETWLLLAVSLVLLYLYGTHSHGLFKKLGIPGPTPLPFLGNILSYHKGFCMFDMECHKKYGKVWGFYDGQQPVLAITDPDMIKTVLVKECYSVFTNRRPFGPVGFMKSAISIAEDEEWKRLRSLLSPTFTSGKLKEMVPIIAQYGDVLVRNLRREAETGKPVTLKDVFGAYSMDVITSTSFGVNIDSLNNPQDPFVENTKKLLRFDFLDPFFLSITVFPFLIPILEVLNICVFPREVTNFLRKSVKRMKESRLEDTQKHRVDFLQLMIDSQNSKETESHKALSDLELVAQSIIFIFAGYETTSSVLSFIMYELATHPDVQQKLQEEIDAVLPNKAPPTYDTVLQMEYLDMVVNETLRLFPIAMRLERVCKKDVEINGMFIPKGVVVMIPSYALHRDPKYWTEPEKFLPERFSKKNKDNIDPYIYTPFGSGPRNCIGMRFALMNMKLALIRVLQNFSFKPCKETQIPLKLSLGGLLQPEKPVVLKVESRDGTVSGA
Chain of Cytochrome P450 2C19 (Homo sapiens) (P33261 whole entry, looked up): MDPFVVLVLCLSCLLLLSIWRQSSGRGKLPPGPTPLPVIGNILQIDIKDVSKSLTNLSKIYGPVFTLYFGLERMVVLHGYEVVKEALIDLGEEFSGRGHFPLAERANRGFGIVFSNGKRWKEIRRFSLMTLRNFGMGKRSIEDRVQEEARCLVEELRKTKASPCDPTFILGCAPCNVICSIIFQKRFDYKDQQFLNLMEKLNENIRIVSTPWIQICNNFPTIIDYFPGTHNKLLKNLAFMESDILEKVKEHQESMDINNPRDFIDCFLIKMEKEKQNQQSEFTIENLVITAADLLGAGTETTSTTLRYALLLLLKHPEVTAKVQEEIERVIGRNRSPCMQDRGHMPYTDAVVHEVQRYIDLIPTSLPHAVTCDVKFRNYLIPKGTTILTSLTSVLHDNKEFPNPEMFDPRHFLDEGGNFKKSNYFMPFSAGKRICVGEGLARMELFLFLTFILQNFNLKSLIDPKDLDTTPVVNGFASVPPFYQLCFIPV

CCN(CC)N=O
not listed: [10] | [11] | [12]
inactive: all other assays above

c1ccc2c(c1)-c1cccc3cccc-2c13
active: [4] 50 µM | CYP2E1 (gene 1571) 34.6 µM | [6] 18 µM
not listed: [8] | [11] | [12]
inactive: all other assays above

O=[N+]([O-])c1ccc(Oc2ccc(Cl)cc2Cl)cc1
active: [1] 66.9 µM | [4] 27.2 µM | [11] 12.4 µM | CYP2E1 (gene 1571) 58 µM | [7] 50 µM
not listed: [6] | [10] | [12]
inactive: all other assays above

CS(=O)(=O)NC(=O)c1cc(Oc2ccc(C(F)(F)F)cc2Cl)ccc1[N+](=O)[O-]
active: CYP2C8 (gene 1558) 1.76 µM | CYP2E1 (gene 1571) 9.92 µM | CYP4A11 (gene 1579) 2.84 µM | [6] 1.23 µM
not listed: [7] | [11]
inactive: all other assays above

N#CC(Br)Br
not listed: [10] | [12]
inactive: all other assays above

O=C(Oc1ccc(Br)cc1)N1CCN2CCC1CC2
active: [4] 66.7 µM | CYP2E1 (gene 1571) 63.8 µM | CYP4A11 (gene 1579) 34.9 µM | [6] 33.3 µM
not listed: [7] | [10] | [11]
inactive: all other assays above
